According to PubChem BioAssay (NCATS):
Where “and” joins values, the source holds several entries; their conditions need not be identical. Equal entries are not always repeated. Inconclusive results are not listed. A call without a number means that no potency is given here. Some structures have more than one record in an assay (separate samples or runs), and their calls can disagree. Calls of active or inactive are those of the source. Unless noted, calls come from the whole dose curve.

Key:
[1] = target: Ubiquitin carboxyl-terminal hydrolase 1 (Homo sapiens) (UniProt O94782); assay: Inhibitors of USP1/UAF1: Pilot qHTS (AID 504865; active = well fitted inhibition curve with a large enough effect;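 note: rhodamine fluorescence freed from ubiquitin-rhodamine substrate followed over time; top concentration of the series differs between compounds; nearly all actives have a fitted effect of over 35% in size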)
How it was run: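 Enzyme-free wells gave the negative control, while test wells held 1nM USP1/UAF1 preincubated with compound for 15 min at room temperature. Ub-Rho at 150nM final started the reaction, and fluorescence at 480/540 nm was recorded kinetically.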

[2] = target: Bile acid receptor (Homo sapiens) (UniProt Q96RI1); assay: qHTS assay for small molecule antagonists of farnesoid X receptor signaling (AID 588526)
How it was run: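 Antagonist mode: titrated compounds tested against chenodeoxycholic acid stimulation (normalized to 50 uM CDCA and DMSO) in GeneBLAzer HEK293T cells for 16 h. Beta-lactamase read by CCF4 fluorescence; IC50 from Hill fits.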

[3] = target: Glucocorticoid receptor (Homo sapiens) (UniProt P04150); assay: qHTS assay for small molecule agonists of glucocorticoid receptor signaling (AID 588532; active = well fitted curve in the direction sought with a large enough effect in the signal ratio, with a control signal flat; the % refers to the signal ratio); conditions: HeLa MMTV-bla, beta-lactamase ratio, agonist, 18 h; stronger effect = higher value; percent of dexamethasone control, DMSO zero
How it was run: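 HeLa GRE-bla reporter cells; 18 h compound exposure at 37 C; 2 h CCF4 loading at room temperature; fluorescence at 460 and 530 nm; EC50 by Hill equation.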

[4] = target: Glucocorticoid receptor (Homo sapiens) (UniProt P04150); assay: qHTS assay for small molecule antagonists of glucocorticoid receptor signaling (AID 588533; active = well fitted inhibition curve with a large enough effect in the signal ratio, with a control signal flat, not every such curve was filed as active; the % refers to the signal ratio;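 note: cells stimulated with 2 nM dexamethasone as agonist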)
How it was run: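 Antagonist-mode qHTS: compound titrations added to GRE-bla HeLa cells, then dexamethasone 2 nM final; 18 h, 37 C. CCF4 FRET fluorescence normalized to dexamethasone and DMSO; IC50 from Hill fit.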

[5] = target: Vitamin D3 receptor (Homo sapiens) (UniProt P11473); assay: qHTS assay for small molecule agonists of vitamin D receptor signaling (AID 588543)
How it was run: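 Measured: β-lactamase reporter activity (CCF4, 405 nm excitation, 460/530 nm emission) in HEK293T VDR-UAS-bla cells after 16 h compound exposure at 37 °C. Normalization against 50 nM 1α,25-dihydroxyvitamin D3 and DMSO; Hill-fit EC50.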

[6] = qHTS assay for small molecule agonists of retinoid X receptor alpha signaling (AID 588544); conditions: HEK293T RXRa-UAS-bla, beta-lactamase reporter, 18 h; 530 nm emission
[7] = target: Retinoic acid receptor RXR-alpha (Homo sapiens) (UniProt P19793); assay: as above
[8] = qHTS assay for small molecule antagonists of peroxisome proliferator-activated receptor delta signaling (AID 588535; active = well fitted inhibition curve with a large enough effect in the signal ratio, with a control signal flat, not every such curve was filed as active; the % refers to the signal ratio;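 for max response: cells co-treated with a PPAR-delta agonist as stimulator during compound exposure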); conditions: HEK293T PPARd-UAS-bla, beta-lactamase FRET ratio, 18 h; 460 nm channel
How it was run: (§1)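 Cells were seeded at 4000 per well in assay medium containing 2% charcoal/dextran FBS and held 5 hrs at 37 C. Compounds were then added for 18 hrs. CCF4 substrate was applied for 2 hrs at room temperature before fluorescence reading.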

[9] = target: Peroxisome proliferator-activated receptor delta (Homo sapiens) (UniProt Q03181); assay: as above
How it was run: as §1

[10] = target: Peroxisome proliferator-activated receptor gamma (Homo sapiens) (UniProt P37231); assay: qHTS assay for small molecule agonists of peroxisome proliferator-activated receptor gamma signaling (AID 588536; active = well fitted curve in the direction sought with a large enough effect in the signal ratio, with a control signal flat, not every such curve was filed as active; the % refers to the signal ratio)
How it was run: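 Ratiometric blue/green fluorescence (405 nm excitation; 460 and 530 nm emission) from CCF4-loaded HEK293 reporter cells serves as signal. Exposure to test compounds lasts 16 h at 37 C in medium containing 1% charcoal/dextran-treated serum.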

[11] = target: DNA dC->dU-editing enzyme APOBEC-3G (Homo sapiens) (UniProt Q9HC16); assay: qHTS for inhibitors of Vif-A3G interactions: Validation (AID 588379; active = well fitted inhibition curve with a large enough effect)
How it was run: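 HeLa cells stably expressing Vif and A3G-eYFP, 700 cells/well, incubated overnight at 37 deg C, then exposed to compound overnight at 37 deg C. Inhibition of Vif-mediated degradation read as increased yellow fluorescence (Ex 488/Em 500-530) by laser-scanning cytometry.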

[12] = target: Peroxisome proliferator-activated receptor gamma (Homo sapiens) (UniProt P37231); assay: qHTS assay for small molecule antagonists of peroxisome proliferator-activated receptor gamma signaling (AID 588537; active = well fitted inhibition curve with a large enough effect in the signal ratio, with a control signal flat, not every such curve was filed as active; the % refers to the signal ratio;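 note: reporter cells co-stimulated with 50 nM rosiglitazone agonist during compound treatment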)
How it was run: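 Step one: plate 3000 HEK293 UAS-bla cells per well in medium with 1% stripped serum and hold 6-6.5 h at 37 C. Step two: add compound and 50 nM agonist for 16 h. Step three: CCF4 loading, fluorescence read.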

[13] = target: Androgen receptor (Homo sapiens) (UniProt P10275); assay: qHTS assay for small molecule agonists of androgen receptor signaling (AID 588515; active = well fitted curve in the direction sought with a large enough effect in the signal ratio, with a control signal flat; the % refers to the signal ratio); conditions: AR-UAS-bla HEK293, beta-lactamase ratio, agonist 16 h; stronger effect = higher value
How it was run: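 EC50 and efficacy came from Hill fits of titrations (up to 92 uM) normalized to 30 nM R1881 as 100% and DMSO as 0%. Compound exposure was 16 h at 37 C on AR-UAS-bla HEK293 cells, with a 405/460/530 nm CCF4 fluorescence read.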

[14] = target: Androgen receptor (Homo sapiens) (UniProt P10275); assay: qHTS assay for small molecule antagonists of androgen receptor signaling (AID 588516; active = well fitted curve in the direction sought with a large enough effect in the signal ratio, with a control signal flat, not every such curve was filed as active; the % refers to the signal ratio)
How it was run: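 Compounds tested in titration against 10 nM R1881 in AR-responsive bla reporter HEK 293 cells; CCF4 fluorescence (460/530 nm) after 16 h exposure gave IC50 and efficacy.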

[15] = target: Estrogen receptor (Homo sapiens) (UniProt P03372); assay: qHTS assay for small molecule antagonists of estrogen receptor alpha signaling (AID 588513; active = well fitted curve in the direction sought with a large enough effect in the signal ratio, with a control signal flat, not every such curve was filed as active; the % refers to the signal ratio; note: potency is the fitted concentration of half-maximal effect)
How it was run: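 Antagonist-mode qHTS in ER-alpha-UAS-bla HEK 293 cells: compound titration, 0.5nM estradiol for 18 h, CCF4 fluorescence, Hill-derived IC50.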

[16] = target: Estrogen receptor (Homo sapiens) (UniProt P03372); assay: qHTS assay for small molecule agonists of estrogen receptor alpha signaling (AID 588514); note: nearly all actives have a fitted effect of over 70% in size
How it was run: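 ER-alpha-UAS-bla GripTite HEK 293 cells in medium with 2% charcoal/dextran-treated FBS were treated with compound titrations at 37 C for 18 hrs; beta-lactamase reporter read by CCF4 fluorescence after 2 hrs at RT.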

Sequence of Peroxisome proliferator-activated receptor delta (Homo sapiens) (Q03181 whole entry, looked up): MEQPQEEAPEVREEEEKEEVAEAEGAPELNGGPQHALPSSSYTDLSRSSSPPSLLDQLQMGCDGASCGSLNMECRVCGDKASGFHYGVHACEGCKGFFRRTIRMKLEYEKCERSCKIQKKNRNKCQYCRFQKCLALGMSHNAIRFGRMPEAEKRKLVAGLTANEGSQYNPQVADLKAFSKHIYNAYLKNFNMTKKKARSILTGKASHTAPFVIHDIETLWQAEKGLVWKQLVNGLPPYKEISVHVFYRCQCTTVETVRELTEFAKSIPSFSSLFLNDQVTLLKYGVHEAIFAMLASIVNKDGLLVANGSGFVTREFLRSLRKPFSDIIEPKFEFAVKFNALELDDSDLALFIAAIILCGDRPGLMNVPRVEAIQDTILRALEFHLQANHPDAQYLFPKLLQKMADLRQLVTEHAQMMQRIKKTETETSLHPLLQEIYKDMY
Sequence of Estrogen receptor (Homo sapiens) (P03372 whole entry, looked up): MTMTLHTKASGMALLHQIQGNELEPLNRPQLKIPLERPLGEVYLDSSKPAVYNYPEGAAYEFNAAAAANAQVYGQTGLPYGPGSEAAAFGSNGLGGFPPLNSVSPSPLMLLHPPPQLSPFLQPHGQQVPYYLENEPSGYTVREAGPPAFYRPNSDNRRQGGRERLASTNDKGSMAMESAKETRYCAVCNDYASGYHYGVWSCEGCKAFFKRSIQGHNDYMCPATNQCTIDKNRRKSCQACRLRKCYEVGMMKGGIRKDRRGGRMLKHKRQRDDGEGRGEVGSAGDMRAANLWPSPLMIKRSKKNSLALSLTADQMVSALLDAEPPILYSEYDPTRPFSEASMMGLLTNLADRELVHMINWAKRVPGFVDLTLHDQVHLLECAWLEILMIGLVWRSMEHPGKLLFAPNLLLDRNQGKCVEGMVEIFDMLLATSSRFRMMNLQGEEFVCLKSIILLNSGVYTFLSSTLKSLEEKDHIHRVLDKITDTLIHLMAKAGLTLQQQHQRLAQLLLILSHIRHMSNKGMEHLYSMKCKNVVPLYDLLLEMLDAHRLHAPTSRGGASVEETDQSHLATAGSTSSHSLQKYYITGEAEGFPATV
Sequence of Peroxisome proliferator-activated receptor gamma (Homo sapiens) (P37231 whole entry, looked up): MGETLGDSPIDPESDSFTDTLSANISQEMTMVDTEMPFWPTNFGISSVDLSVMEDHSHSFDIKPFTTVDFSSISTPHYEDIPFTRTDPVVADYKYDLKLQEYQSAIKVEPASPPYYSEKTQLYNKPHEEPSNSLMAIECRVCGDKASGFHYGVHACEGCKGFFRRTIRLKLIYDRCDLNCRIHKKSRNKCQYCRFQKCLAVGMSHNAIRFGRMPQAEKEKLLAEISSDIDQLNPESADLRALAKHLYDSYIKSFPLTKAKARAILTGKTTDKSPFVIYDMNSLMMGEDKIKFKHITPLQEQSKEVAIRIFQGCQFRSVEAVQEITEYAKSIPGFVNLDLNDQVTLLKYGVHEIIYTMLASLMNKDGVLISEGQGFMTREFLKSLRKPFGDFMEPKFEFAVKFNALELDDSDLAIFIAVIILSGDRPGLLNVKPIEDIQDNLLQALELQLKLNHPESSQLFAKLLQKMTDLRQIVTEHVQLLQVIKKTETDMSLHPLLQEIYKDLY
Sequence of Vitamin D3 receptor (Homo sapiens) (P11473 whole entry, looked up): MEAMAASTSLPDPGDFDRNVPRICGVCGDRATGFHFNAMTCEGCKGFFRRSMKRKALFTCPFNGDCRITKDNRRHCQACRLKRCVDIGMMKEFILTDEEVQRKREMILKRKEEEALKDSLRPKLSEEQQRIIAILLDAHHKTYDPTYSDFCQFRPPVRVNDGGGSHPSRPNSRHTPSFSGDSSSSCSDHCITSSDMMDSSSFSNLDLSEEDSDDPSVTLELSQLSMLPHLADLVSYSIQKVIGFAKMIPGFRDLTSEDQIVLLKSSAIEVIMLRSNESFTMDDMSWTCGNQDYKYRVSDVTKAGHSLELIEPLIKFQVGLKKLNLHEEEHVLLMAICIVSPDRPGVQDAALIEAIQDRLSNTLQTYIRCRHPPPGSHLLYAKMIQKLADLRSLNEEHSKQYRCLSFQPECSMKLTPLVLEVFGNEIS
Sequence of Bile acid receptor (Homo sapiens) (Q96RI1 whole entry, looked up): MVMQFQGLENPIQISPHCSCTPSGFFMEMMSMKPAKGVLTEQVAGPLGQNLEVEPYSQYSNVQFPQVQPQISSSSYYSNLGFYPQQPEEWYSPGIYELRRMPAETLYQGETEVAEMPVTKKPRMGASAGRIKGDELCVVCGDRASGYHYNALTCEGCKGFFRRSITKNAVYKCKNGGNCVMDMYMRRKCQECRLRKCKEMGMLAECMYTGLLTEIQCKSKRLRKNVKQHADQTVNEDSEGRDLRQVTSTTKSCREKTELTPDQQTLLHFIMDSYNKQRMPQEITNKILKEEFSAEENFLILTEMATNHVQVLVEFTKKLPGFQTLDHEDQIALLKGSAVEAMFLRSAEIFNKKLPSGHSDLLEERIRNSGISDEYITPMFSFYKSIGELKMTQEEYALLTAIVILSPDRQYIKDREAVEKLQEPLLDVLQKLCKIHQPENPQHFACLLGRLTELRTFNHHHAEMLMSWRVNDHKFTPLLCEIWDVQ
Sequence of Ubiquitin carboxyl-terminal hydrolase 1 (Homo sapiens) (O94782 whole entry, looked up): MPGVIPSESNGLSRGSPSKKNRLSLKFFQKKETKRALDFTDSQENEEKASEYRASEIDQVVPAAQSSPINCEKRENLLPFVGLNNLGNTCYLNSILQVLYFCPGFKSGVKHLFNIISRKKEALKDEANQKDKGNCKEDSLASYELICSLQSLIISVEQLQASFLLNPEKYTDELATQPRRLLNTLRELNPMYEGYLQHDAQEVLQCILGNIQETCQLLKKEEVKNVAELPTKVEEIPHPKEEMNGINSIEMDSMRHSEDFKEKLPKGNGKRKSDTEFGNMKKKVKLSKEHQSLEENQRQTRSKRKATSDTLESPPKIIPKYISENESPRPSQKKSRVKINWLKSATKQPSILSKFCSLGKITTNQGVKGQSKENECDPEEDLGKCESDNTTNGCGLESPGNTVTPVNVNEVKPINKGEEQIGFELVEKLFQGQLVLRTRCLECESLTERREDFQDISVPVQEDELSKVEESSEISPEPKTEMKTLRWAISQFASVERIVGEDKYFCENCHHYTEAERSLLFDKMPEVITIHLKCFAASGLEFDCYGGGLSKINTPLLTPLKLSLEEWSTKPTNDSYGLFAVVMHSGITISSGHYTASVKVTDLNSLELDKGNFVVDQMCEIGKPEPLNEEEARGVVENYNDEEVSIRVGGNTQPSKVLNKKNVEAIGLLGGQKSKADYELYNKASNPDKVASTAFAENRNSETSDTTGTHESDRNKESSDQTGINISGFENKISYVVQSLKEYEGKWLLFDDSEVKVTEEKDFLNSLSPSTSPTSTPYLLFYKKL
Sequence of Androgen receptor (Homo sapiens) (P10275 whole entry, looked up): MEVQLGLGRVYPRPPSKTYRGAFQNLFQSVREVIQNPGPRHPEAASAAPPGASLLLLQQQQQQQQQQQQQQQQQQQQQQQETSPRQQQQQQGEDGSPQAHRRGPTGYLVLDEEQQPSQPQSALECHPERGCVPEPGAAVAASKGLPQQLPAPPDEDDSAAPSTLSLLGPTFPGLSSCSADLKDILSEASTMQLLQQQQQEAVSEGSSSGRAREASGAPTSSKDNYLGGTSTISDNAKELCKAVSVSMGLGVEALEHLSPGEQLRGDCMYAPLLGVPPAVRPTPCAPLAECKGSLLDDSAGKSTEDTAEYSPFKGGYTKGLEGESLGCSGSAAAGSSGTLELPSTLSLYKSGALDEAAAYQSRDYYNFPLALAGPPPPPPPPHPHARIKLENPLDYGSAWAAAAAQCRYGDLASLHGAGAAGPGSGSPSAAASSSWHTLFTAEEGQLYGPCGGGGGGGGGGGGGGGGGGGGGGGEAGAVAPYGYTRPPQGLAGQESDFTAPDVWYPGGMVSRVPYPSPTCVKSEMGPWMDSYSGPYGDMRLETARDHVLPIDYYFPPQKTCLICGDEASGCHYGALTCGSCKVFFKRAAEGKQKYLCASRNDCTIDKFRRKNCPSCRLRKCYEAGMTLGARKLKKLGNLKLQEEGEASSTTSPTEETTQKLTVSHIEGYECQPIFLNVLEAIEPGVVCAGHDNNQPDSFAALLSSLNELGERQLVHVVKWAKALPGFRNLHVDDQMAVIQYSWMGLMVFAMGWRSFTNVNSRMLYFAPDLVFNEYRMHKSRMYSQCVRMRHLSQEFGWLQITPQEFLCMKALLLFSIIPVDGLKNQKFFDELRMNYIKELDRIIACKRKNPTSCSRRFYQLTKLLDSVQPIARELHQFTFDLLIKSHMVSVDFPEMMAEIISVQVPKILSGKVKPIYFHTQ
Sequence of Retinoic acid receptor RXR-alpha (Homo sapiens) (P19793 whole entry, looked up): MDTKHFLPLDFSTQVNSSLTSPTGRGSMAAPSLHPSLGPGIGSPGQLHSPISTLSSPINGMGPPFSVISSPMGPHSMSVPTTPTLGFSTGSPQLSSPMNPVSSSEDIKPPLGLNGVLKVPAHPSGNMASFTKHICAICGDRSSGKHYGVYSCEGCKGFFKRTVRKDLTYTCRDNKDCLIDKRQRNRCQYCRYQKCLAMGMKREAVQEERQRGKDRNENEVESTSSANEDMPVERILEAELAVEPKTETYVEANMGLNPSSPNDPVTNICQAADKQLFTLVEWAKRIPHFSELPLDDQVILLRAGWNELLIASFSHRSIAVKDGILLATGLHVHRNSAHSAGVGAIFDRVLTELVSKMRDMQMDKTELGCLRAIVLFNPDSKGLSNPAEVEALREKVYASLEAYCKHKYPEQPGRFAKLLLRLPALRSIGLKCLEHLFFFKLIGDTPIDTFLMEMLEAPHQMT
Sequence of DNA dC->dU-editing enzyme APOBEC-3G (Homo sapiens) (Q9HC16 whole entry, looked up): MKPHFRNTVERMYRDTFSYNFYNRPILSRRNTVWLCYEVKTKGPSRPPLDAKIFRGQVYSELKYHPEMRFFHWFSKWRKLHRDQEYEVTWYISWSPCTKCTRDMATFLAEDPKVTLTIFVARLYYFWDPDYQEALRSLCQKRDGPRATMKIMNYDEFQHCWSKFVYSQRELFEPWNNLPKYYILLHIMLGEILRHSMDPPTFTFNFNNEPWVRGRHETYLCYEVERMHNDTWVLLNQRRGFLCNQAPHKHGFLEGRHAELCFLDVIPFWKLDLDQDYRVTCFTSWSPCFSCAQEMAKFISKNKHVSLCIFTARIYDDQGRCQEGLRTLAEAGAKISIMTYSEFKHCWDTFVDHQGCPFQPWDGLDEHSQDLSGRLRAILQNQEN

## ClC(Cl)Cl
[1]
  Potency: inactive
[2]
  outcome: inactive
[3]
  activation: -4.49% (inactive)
[4]
  Potency: inactive
[5]
  outcome: inactive
[6]
  max response: -2.31%
[7]
  outcome: inactive

## Nc1nccs1
[3]
  activation: 10.5% (inactive)
[8]
  max response: -9.51%
[9]
  outcome: inactive
[10]
  outcome: inactive
[5]
  outcome: inactive
[6]
  max response: -14.1%
[7]
  outcome: inactive

## COc1ccc(C[C@H](C)NC[C@@H](O)c2ccc(O)c(NC=O)c2)cc1
[11]
  outcome: inactive

## C=CC(C)(O)CC/C=C(\C)CCC=C(C)C (stereo not drawn)
[2]
  outcome: inactive
[3]
  activation: 1.37% (inactive)
[4]
  Potency: inactive
[8]
  max response: 18.5%
[9]
  outcome: inactive
[10]
  outcome: inactive
[12]
  outcome: inactive
[6]
  max response: 4.32%
[7]
  outcome: inactive

## O.O.O.O.O.O.O.O=S(=O)([O-])[O-].[Co+2]
[1]
  Potency: inactive
[10]
  outcome: inactive
[12]
  outcome: inactive
[6]
  max response: 2.89%
[7]
  outcome: inactive

## CCCCCCCCCCCCCCCCCC(=O)OC[C@@H](O)[C@H]1OC[C@H](O)[C@H]1O
[1]
  Potency: inactive
[13]
  activation: 14.2% (inactive)
[14]
  outcome: inactive
[2]
  outcome: inactive
[3]
  activation: 3.63% (inactive)
[4]
  Potency: inactive
[8]
  max response: 30.1%
[9]
  outcome: inactive
[10]
  outcome: inactive
[12]
  outcome: inactive
[5]
  outcome: inactive
[6]
  max response: -15.4%
[7]
  outcome: inactive

## CO/N=C(/C(=O)N[C@@H]1C(=O)N2C(C(=O)O)=C(COC(N)=O)CS[C@H]12)c1ccco1
[1]
  Potency: inactive
[3]
  activation: 5.73% (inactive)
[4]
  Potency: inactive
[10]
  outcome: inactive
[5]
  outcome: inactive
[6]
  max response: -14%
[7]
  outcome: inactive

## Cc1ccc(S(=O)(=O)NCl)cc1
[15]
  Potency: inactive
[16]
  Potency: inactive
[3]
  activation: 0.935% (inactive)
[4]
  Potency: inactive
[8]
  max response: -27%
[9]
  outcome: inactive
[10]
  outcome: inactive
[12]
  outcome: inactive
[6]
  max response: -13.1%
[7]
  outcome: inactive

## CC(C)CCC[C@@H](C)[C@H]1CC[C@H]2[C@@H]3CC=C4C[C@@H](O)CC[C@]4(C)[C@H]3CC[C@]12C
[1]
  Potency: inactive
[2]
  outcome: inactive
[3]
  activation: 13.5% (inactive)
[10]
  outcome: inactive
[12]
  outcome: inactive
[5]
  outcome: inactive

## CN(CCO)CC(O)Cn1cnc2c1c(=O)n(C)c(=O)n2C (stereo not drawn) (tested in a mixture with another compound)
[1]
  Potency: inactive
[2]
  outcome: inactive
[8]
  max response: 15.9%
[9]
  outcome: inactive
[10]
  outcome: inactive
[6]
  max response: -8.02%
[7]
  outcome: inactive

## CCCCC
[1]
  Potency: inactive
[2]
  outcome: inactive
[3]
  activation: 1.13% (inactive)
[4]
  Potency: inactive
[8]
  max response: 25%
[9]
  outcome: inactive
[5]
  outcome: inactive
[6]
  max response: -1.8%
[7]
  outcome: inactive

## CC1=CC(=O)NS(=O)(=O)O1
[1]
  Potency: inactive
[2]
  outcome: inactive
[3]
  activation: -3.71% (inactive)
[4]
  Potency: inactive
[8]
  max response: 2.47% and 22.8%
[9]
  outcome: inactive
[10]
  outcome: inactive
[12]
  outcome: inactive
[5]
  outcome: inactive
[6]
  max response: -7.78%
[7]
  outcome: inactive

## CC[C@H]1OC(=O)[C@H](C)[C@@H](O[C@H]2C[C@@](C)(OC)[C@@H](O)[C@H](C)O2)[C@H](C)[C@@H](O[C@@H]2O[C@H](C)C[C@H](N(C)C)[C@H]2O)[C@](C)(O)C[C@@H](C)CN(C)[C@H](C)[C@@H](O)[C@]1(C)O
[15]
  Potency: inactive
[16]
  Potency: inactive
[10]
  outcome: inactive
[12]
  outcome: inactive
[5]
  outcome: inactive

## CCOC(C)OCC
[1]
  Potency: inactive
[3]
  activation: -4.92% (inactive)
[4]
  Potency: inactive
[5]
  outcome: inactive
[6]
  max response: -21.2%
[7]
  outcome: inactive

## C=C1C(CCl)(CCl)C2(Cl)C(Cl)C(Cl)C1(Cl)C2(Cl)Cl (stereo not drawn)
[13]
  activation: -14.5% (inactive)

## NC(N)=O
[15]
  Potency: inactive
[16]
  Potency: inactive
[10]
  outcome: inactive
[12]
  outcome: inactive
[6]
  max response: -18.6%
[7]
  outcome: inactive

## O=C(OCc1ccccc1)c1ccc(O)cc1
[4]
  Potency: inactive
[10]
  outcome: inactive
[12]
  outcome: inactive

## Nc1ccc(N=Nc2ccccc2)c(N)n1
[15]
  Potency: inactive and 35.5 µM [inhibitor] (active)
[3]
  activation: -10.4% (inactive) and 1.07% (inactive)
[4]
  Potency: inactive
[8]
  max response: -2.71% and -25%
[9]
  outcome: inactive
[10]
  outcome: inactive
[12]
  outcome: inactive
[5]
  outcome: inactive
[6]
  max response: -10.9%
[7]
  outcome: inactive
